Measured values reported in PubChem BioAssay.
Activity calls are given as the source filed them. Unless noted, how the calls were made is not given here.

How the values were obtained:
[1] = system: Wnt5a (protein binding on small-molecule microarray); assay: Wnt5a binders on small-molecule microarray, primary screen, biophysical, 635/667 nm fluorescence (AID 1142); details: 635 nm fluorescence, higher = more signal;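 further: fluorescence read at 667 nm with signal to noise per printed feature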
[2] = cell viability in Huh7 cells, primary screen, cytotoxicity control for HCV replication inhibitor project, CellTiter-Glo luminescence, basal, 48 h (AID 1143); details: Huh7 HCV replicon, higher = more signal, called active from +8 up or from −8 down;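 further: Huh7 hepatoma cells carrying a hepatitis C replication reporter with no stimulus; test concentration not given here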
[3] = P. aeruginosa biofilm formation inhibitors, primary screen, PAO1 strain, BacTiter-Glo luminescence, LB-PBS (AID 1144); details: 12 h, higher = more signal
[4] = CREB reporter modulators without forskolin, primary screen, cell-based, PC12, CRE-LacZ reporter, unstimulated (AID 1145); details: no forskolin, luminescence, 4.5 h, higher = more signal, called active from +8 up or from −8 down
[5] = CREB reporter modulators under forskolin, primary screen, cell-based, PC12, CRE-LacZ reporter, forskolin-stimulated (AID 1146); details: luminescence, 4.5 h, higher = more signal, called active from +8 up or from −8 down;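 further: PC12 cells with 6xCRE LacZ reporter stimulated by forskolin 10 µM; beta-galactosidase reporter signal reflecting CREB driven transcription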
[6] = biological target: Streptavidin (Streptomyces avidinii) (UniProt P22629); assay: streptavidin binders on small-molecule microarray, primary screen, artefact control for SMM compound annotation, biophysical, 635/667 nm fluorescence (AID 1147); details: streptavidin binding, higher = more signal;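 further: signal reflects streptavidin binding to arrayed compounds as a control protein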
Sequence of Streptavidin (Streptomyces avidinii) (P22629 whole entry, looked up): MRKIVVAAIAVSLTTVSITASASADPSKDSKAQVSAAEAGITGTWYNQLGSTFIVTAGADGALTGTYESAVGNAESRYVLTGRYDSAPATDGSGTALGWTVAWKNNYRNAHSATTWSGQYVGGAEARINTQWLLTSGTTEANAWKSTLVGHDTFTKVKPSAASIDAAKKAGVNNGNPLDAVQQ

[7] = small-molecule binders of probe aInhba, primary screen, biochemical, small-molecule microarray, 635/667 nm fluorescence (AID 1148); details: higher = more signal;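 further: score merges 667nm spot fluorescence with signal-to-noise for antibody binding to printed compounds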
Torsin-1A (Homo sapiens) [8] = biological target: Torsin-1A (Homo sapiens) (UniProt O14656); assay: torsin A binders from cell lysate, primary screen, small-molecule microarray, wild-type, 635/667 nm (AID 1149); details: COS7 hTOR1A-WT lysate, 635 nm fluorescence, higher = more signal
Sequence of Torsin-1A (Homo sapiens) (O14656 whole entry, looked up): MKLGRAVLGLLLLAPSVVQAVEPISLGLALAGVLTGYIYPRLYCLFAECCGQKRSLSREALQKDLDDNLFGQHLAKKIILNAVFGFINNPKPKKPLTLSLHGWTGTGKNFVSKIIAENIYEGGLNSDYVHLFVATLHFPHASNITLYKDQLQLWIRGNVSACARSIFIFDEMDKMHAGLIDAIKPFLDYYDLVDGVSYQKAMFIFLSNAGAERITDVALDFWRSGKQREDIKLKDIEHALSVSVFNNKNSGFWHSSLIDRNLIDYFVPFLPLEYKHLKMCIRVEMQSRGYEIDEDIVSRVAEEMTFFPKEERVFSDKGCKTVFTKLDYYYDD

Torsin-1A (Homo sapiens) [9] = biological target: Torsin-1A (Homo sapiens) (UniProt O14656); assay: small-molecule binders of mutant TOR1A in lysate, primary screen, cell lysate, small-molecule microarray, COS7 lysate, 635/667 nm fluorescence (AID 1150); details: COS7 hTOR1A mutant lysate, 635 nm fluorescence, higher = more signal;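 further: score pools 667 nm emission and signal to noise measuring lysate protein binding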
[10] = system: Sonic hedgehog protein (Shh); assay: small-molecule binders of Shh protein, primary screen, biochemical, small-molecule microarray, 635/667 nm fluorescence (AID 1151); details: small-molecule microarray binding, 635 nm fluorescence; higher = more signal;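 further: Shh protein binding to compounds spotted on small-molecule microarray slides; score combines spot fluorescence intensity with signal-to-noise across triplicate slides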
[11] = E. coli DRC41 culture turbidity changes, primary screen, E. coli filamentation inducer project, strain DRC41, OD650, 48 h (AID 1152);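 further: E. coli MC1000 strain DRC41 lacking acrAB efflux pump and sulA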; details: E. coli DRC41 (acrAB sulA), higher = more signal, called active from +8 up or from −8 down
[12] = small-molecule binders of probe aLefty1, primary screen, biochemical, small-molecule microarray, 635/667 nm fluorescence (AID 1153); details: higher = more signal;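 further: score merges spot fluorescence with signal-to-noise ratio from the scanned slide images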
[13] = PSAC antagonists in infected red cells, primary screen, cell-based, P. falciparum Indochina, OD700, 1 h (AID 1154); details: P. falciparum Indochina infected RBC osmotic lysis, higher = more signal, called active from +8 up or from −8 down
[14] = PSAC antagonists in infected red cells, primary screen, cell-based, P. falciparum Indochina, OD700, 2 h (AID 1155);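 further: lysis reports solute entry through the parasite surface anion channel PSAC; channel blockers reduce lysis of infected cells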; details: P. falciparum Indochina infected erythrocytes, osmotic lysis OD700; higher = more signal, called active from +8 up or from −8 down
[15] = osmotic lysis modulators in infected erythrocytes, primary screen, PSAC antagonist project, cell-based, P. falciparum Indochina, OD700, 3 h (AID 1156); details: higher = more signal, called active from +8 up or from −8 down
[16] = PSAC antagonists in infected red cells, primary screen, cell-based, P. falciparum Indochina, OD700, 18 h (AID 1157); details: P. falciparum Indochina infected erythrocytes, osmotic lysis OD700, 18 h; higher = more signal, called active from +8 up or from −8 down
[17] = modulators of S6 phosphorylation in cells, primary screen, cell-based, A549, cytoblot, luminescence, serum-stimulated (AID 1158); details: A549 phospho-S6 cytoblot, 5 h, higher = more signal;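 further: serum-stimulated A549 lung adenocarcinoma cells; signal is phosphorylated S6 detected by cytoblot immunostaining with HRP secondary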
[18] = biological target: NADPH oxidase 2 (Homo sapiens) (UniProt P04839); assay: NOX2-dependent H2O2 signal modulators, primary screen, NOX inhibitor project, cell-based, HEK293-NOX2, PMA-stimulated, Amplex Red fluorescence (AID 1159); details: 45 min, higher = more signal, called active from +8 up or from −8 down; further: test concentration not given here
Sequence of NADPH oxidase 2 (Homo sapiens) (P04839 whole entry, looked up): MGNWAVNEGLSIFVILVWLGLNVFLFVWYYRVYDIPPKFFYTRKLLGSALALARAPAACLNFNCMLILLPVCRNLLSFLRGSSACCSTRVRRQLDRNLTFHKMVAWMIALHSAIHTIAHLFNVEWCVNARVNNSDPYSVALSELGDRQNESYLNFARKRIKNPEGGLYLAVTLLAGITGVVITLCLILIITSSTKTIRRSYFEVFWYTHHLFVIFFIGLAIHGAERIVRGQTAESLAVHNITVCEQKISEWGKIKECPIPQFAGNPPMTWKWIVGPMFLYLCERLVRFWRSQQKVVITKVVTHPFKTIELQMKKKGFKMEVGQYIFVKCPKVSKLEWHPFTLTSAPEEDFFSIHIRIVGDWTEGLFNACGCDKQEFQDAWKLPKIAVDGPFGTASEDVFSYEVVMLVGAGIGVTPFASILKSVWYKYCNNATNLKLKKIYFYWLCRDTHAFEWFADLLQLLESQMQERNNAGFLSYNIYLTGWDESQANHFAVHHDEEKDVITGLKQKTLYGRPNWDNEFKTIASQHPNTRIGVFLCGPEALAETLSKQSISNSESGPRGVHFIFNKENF

[19] = biological target: NADPH oxidase 4 (Homo sapiens) (UniProt Q9NPH5); assay: NOX4-dependent H2O2 signal modulators, primary screen, NOX inhibitor project, cell-based, HEK293-NOX4, tetracycline-induced, Amplex Red fluorescence (AID 1160); details: 45 min, higher = more signal, called active from +8 up or from −8 down
Sequence of NADPH oxidase 4 (Homo sapiens) (Q9NPH5 whole entry, looked up): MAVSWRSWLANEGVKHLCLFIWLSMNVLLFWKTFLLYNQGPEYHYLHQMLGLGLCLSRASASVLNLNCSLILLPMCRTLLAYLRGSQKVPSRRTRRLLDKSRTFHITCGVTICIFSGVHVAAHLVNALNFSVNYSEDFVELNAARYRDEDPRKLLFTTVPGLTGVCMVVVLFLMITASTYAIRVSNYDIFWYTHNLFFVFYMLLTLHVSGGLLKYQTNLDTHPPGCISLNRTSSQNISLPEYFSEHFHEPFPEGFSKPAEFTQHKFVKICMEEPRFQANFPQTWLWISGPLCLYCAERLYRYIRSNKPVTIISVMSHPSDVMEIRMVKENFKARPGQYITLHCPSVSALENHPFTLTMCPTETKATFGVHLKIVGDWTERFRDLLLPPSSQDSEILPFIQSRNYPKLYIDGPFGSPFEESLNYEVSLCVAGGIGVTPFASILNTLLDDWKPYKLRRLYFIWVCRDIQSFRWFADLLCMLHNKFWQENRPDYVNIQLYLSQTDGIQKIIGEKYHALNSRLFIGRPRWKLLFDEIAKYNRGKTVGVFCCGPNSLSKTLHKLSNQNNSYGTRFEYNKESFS

[20] = biological target: NADPH oxidase 5 (Homo sapiens) (UniProt Q96PH1); assay: NOX5-dependent H2O2 signal modulators, primary screen, NOX inhibitor project, cell-based, HEK293-NOX5, Amplex Red fluorescence (AID 1161); details: HEK293-NOX5, ionomycin, 45 min, higher = more signal
Sequence of NADPH oxidase 5 (Homo sapiens) (Q96PH1 whole entry, looked up): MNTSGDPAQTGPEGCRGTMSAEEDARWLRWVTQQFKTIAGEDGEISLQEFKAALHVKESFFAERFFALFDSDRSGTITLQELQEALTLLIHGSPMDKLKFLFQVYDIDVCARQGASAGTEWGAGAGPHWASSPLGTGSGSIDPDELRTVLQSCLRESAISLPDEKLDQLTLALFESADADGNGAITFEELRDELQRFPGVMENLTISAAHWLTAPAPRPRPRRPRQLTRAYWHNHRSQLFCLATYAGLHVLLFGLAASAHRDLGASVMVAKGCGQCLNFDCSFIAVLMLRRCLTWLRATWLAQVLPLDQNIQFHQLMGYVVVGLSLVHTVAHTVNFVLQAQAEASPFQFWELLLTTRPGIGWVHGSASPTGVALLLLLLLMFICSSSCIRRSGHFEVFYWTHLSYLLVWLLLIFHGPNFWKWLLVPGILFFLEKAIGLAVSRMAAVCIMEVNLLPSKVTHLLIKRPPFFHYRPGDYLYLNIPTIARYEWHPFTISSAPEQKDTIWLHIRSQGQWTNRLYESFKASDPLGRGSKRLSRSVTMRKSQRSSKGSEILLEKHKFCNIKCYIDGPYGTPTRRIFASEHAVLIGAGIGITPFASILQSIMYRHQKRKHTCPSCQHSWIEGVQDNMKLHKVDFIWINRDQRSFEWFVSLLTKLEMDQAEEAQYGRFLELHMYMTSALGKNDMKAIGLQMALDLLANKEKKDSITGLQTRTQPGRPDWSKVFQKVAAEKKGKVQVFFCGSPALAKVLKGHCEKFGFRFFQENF

SMILES | composite z-score [1] | z-score [2] | z-score [3] | z-score [4] | z-score [5] | composite z-score [6] | composite z-score [7] | composite z-score (Torsin-1A (Homo sapiens) [8]) | composite z-score (Torsin-1A (Homo sapiens) [9]) | composite z-score [10] | z-score [11] | composite z-score [12] | z-score [13] | z-score [14] | z-score [15] | z-score [16] | z-score [17] | z-score [18] | z-score [19] | z-score [20]
C=CCOC(=O)[C@H]1[C@@H]2C(=O)O[C@@H](c3ccccc3)[C@@H](c3ccccc3)N2[C@@H](c2ccc(OCCOC(=O)[C@@H]3C[C@@H]4C(=O)N5CCC[C@H]5C(=O)N4[C@@H]3c3cccc(OCCO)c3)cc2)[C@]12C(=O)Nc1ccccc12 | 0.537 | 0.0308 (inactive) | -0.0247 (inactive) | -0.675 (inactive) | 0.0527 (inactive) | -0.274 | 0.325 | 0.459 | 0.767 | 1.56 | -0.152 (inactive) | 0.603 | 3.47 (inactive) | 1.16 (inactive) | 3.5 (inactive) | 0.671 (inactive) | 0.605 | 2.26 (inactive) | 0.917 (inactive) | 0.15
COCCOC(=O)N1C(=O)[C@@]2(c3cc(C#CC4=CCCCC4)ccc31)[C@H](C(=O)N1CCc3cc(OC)c(OC)cc3C1)[C@H]1C(=O)O[C@H](c3ccccc3)[C@H](c3ccccc3)N1[C@@H]2c1ccc(OCCO)cc1 | 0.538 | -0.571 (inactive) | -0.259 (inactive) | -0.475 (inactive) | -0.381 (inactive) | 0.665 | 0.0649 | 0.304 | 0.295 | 1.38 | -0.332 (inactive) | 0.0752 | 3.71 (inactive) | 1.19 (inactive) | -0.129 (inactive) | 0.801 (inactive) | 0.261 | 1.77 (inactive) | 1.18 (inactive) | 0.669
CN(C)CCCNC(=O)[C@@]1(c2ccc([N+](=O)[O-])cc2)CC(=O)N(C2CCCCC2)[C@@H]1c1ccc(CO)cc1I | -0.107 | -5.87 (inactive) | 0.262 (inactive) | 0.378 (inactive) | 0.519 (inactive) | 0.71 | -0.016 | 0.343 | 0.306 | 0.279 | -2.09 (inactive) | 0.0824 | 14.8 (active) | 1.44 (inactive) | -2.81 (inactive) | 0.037 (inactive) | -1.78 | -8.16 (active) | -2.52 (inactive) | 0.205
O=C1O[C@H](c2ccccc2)[C@H](c2ccccc2)N2[C@H]1[C@@H](C(=O)Nc1nc3ccccc3s1)[C@]1(C(=O)Nc3ccc(C#CCCO)cc31)[C@H]2c1ccc(OCCO)cc1 | 0.767 | -0.218 (inactive) | -0.0404 (inactive) | -0.471 (inactive) | 0.806 (inactive) | 1.1 | 0.532 | 1.15 | 0.637 | 1.05 | -0.448 (inactive) | 1.34 | 3.09 (inactive) | 2.02 (inactive) | 0.97 (inactive) | 2 (inactive) | -0.472 | 1.18 (inactive) | 0.111 (inactive) | 0.278
C#CCN(CC1=CCCCC1)[C@H](c1ccccc1Br)[C@@H](O)Cc1ccccc1 | -0.0365 | -1.5 (inactive) | 0.0281 (inactive) | 2.21 (inactive) | 0.219 (inactive) | -0.949 | -0.159 | 1.07 | 0.962 | -0.515 | 1.5 (inactive) | -0.0547 | 3.02 (inactive) | 0.849 (inactive) | 0.372 (inactive) | 0.109 (inactive) | 0.114 | -0.456 (inactive) | 0.191 (inactive) | -1.45
COCCCN1C(=O)[C@@]2(Cc3ccccc31)c1ccccc1C(=O)N(Cc1ccccc1C(F)(F)F)[C@H]2c1ccc(CO)cc1 | 0.16 | 0.287 (inactive) | -0.169 (inactive) | -0.581 (inactive) | 0.255 (inactive) | 0.147 | 0.331 | -0.0888 | -0.0875 | 0.498 | -0.125 (inactive) | -0.208 | 0.512 (inactive) | 0.635 (inactive) | -0.101 (inactive) | 0.427 (inactive) | 0.0136 | -0.767 (inactive) | -0.607 (inactive) | 0.77
CCCC=C(CCC)[C@@H](NS(=O)(=O)c1cccs1)c1ccc(C(=O)OC)cc1 | 0.247 | -3.88 (inactive) | 0.276 (inactive) | 0.201 (inactive) | 0.91 (inactive) | 1.37 | 0.16 | -0.0907 | 0.647 | -0.168 | -1.35 (inactive) | 0.133 | 1.19 (inactive) | 0.0633 (inactive) | 1.28 (inactive) | 0.567 (inactive) | -1.13 | -0.547 (inactive) | -3.59 (inactive) | 0.708
COc1ccc([Si](C)(C)[C@H]2[C@H](CCO)O[C@@]3(C(=O)N(C)c4c(Br)cc(C)cc43)[C@@H]2C)cc1 | -0.0092 | -8.05 (active) | -1 (inactive) | 15.2 (active) | -3.2 (inactive) | 0.0036 | -0.0523 | 1.15 | 0.105 | 1.29 | -1.28 (inactive) | 0.0486 | 7.79 (inactive) | 1.8 (inactive) | -2.17 (inactive) | 0.987 (inactive) | 0.0508 | -1.41 (inactive) | -1.15 (inactive) | -0.777
O=C1OCCC/C=C\[C@H]2OC34C=CCN(Cc5ccccc5)C(=O)[C@H]3N(CCCCCCO)C(=O)[C@@H]4C12 (stereo not given in full) | -0.489 | 0.233 (inactive) | -1.14 (inactive) | 1.01 (inactive) | 0.0851 (inactive) | -0.821 | -0.147 | -0.309 | 1.9 | -0.693 | 1.19 (inactive) | -0.0576 | 2.96 (inactive) | 0.141 (inactive) | 0.59 (inactive) | 0.524 (inactive) | 0.0169 | 1.12 (inactive) | 0.279 (inactive) | 1.88
